# Data: PubChem BioAssay
# The source made the active and inactive calls.
# Assays:
# [1] = test system: Plasmodium falciparum Sir2 (PF13_0152, Sir2A); assay: pfSir2 binders on small-molecule microarrays, primary screen, biochemical, small-molecule microarray, 635 nm fluorescence (AID 1098); settings: small-molecule microarray binding, fluorescence 635 nm; higher = more signal;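 note: score merges spot fluorescence intensity with its signal-to-noise ratio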
# [2] = small-molecule microarray binders of probe aDKK1, primary screen, biochemical, biotinylated probe, 635/667 nm fluorescence (AID 1099); settings: higher = more signal;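 note: score merges 667nm spot fluorescence with signal to noise across triplicate slides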
# [3] = small-molecule microarray binders of probe aCHRDL2, primary screen, biochemical, biotinylated probe, 635/667 nm fluorescence (AID 1100); settings: higher = more signal
# [4] = splicing luciferase reporter signal modulators, primary screen, spliceosome inhibition project, cell-based, HEK293, splice +/- reporter (AID 1101); settings: luminescence, 24 h, higher = more signal, called active from +8 up or from −8 down;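 note: HEK293 cells carrying a splicing-competent luciferase reporter gene; test concentration not given here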
# [5] = biological target: Fibroblast growth factor 10 (Homo sapiens) (UniProt O15520); assay: FGF10 binders on small-molecule microarrays, primary screen, biochemical, small-molecule microarray, 635 nm fluorescence (AID 1102); settings: FGF10 binding, fluorescence 635 nm, higher = more signal
# [6] = test system: glycogen synthase kinase-3 (GSK3A per assay name; protocol says GSK3B); assay: GSK3 binders on small-molecule microarrays, primary screen, biochemical, small-molecule microarray, 635 nm fluorescence, GSK3A (AID 1103); settings: small-molecule microarray binding, fluorescence 635 nm; higher = more signal; note: the record names both GSK3A and GSK3B
# [7] = biological target: Epidermal growth factor receptor (Homo sapiens) (UniProt P00533); assay: EGFR binders on small-molecule microarrays, primary screen, biochemical, small-molecule microarray, 635 nm fluorescence (AID 1104); settings: EGFR binding, higher = more signal;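 note: score merges 667 nm emission intensity with spot signal to noise over triplicate slides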
# [8] = biological target: Follistatin-related protein 3 (Homo sapiens) (UniProt O95633); assay: FSTL3 binders on small-molecule microarrays, primary screen, biochemical, small-molecule microarray, 635 nm fluorescence (AID 1105); settings: FSTL3 binding, higher = more signal;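 note: score merges emission near 667 nm and signal to noise per printed spot across three slides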
# [9] = biological target: Dickkopf-related protein 1 (Homo sapiens) (UniProt O94907); assay: DKK1 binders on small-molecule microarrays, primary screen, biochemical, small-molecule microarray, 635 nm fluorescence scan (AID 1106); settings: DKK1 binding, higher = more signal;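 note: score merges emission near 667 nm with signal to noise over three replicate slides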
# [10] = test system: Inhibin beta A chain (activin A); assay: INHBA (activin A) binders on microarrays, primary screen, biochemical, small-molecule microarray, 635 nm fluorescence scan (AID 1107); settings: small-molecule microarray binding, higher = more signal;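 note: mouse activin A protein probed at 4.33 µg/mL on printed slides; score merges bound-protein fluorescence near 667 nm with spot signal-to-noise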
# [11] = test system: Human papillomavirus type 1a protein E7 (residues 44-93); assay: HPV1a E7 fragment binders on microarrays, primary screen, biochemical, small-molecule microarray, residues 44-93, 635 nm fluorescence (AID 1108); settings: small-molecule microarray binding, fluorescence 635 nm; higher = more signal;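 note: E7 fragment applied at 1 µg/mL in TBST for 1 h at 4 C; score combines spot fluorescence with its signal to noise ratio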
# [12] = modulators of HCV replicon luciferase signal, primary screen, HCV replication inhibitor project, Huh7 cells, luciferase reporter (AID 1109); settings: 48 h, higher = more signal;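 note: huh7 hepatoma cells harbouring a luciferase neomycin HCV replicon reporter; luciferase luminescence as measure of HCV replicon replication; test concentration not given here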
# [13] = biological target: Left-right determination factor 2 (Homo sapiens) (UniProt O00292); assay: LEFTY2 binders on small-molecule microarrays, primary screen, biochemical, small-molecule microarray, 635 nm fluorescence scan (AID 1110); settings: LEFTY2 binding, higher = more signal
# [14] = biological target: Calmodulin-1 (Homo sapiens) (UniProt P0DP23); assay: CALM1 binders on microarrays, EGTA buffer, profiling panel, biochemical, small-molecule microarray, Cy5-labelled CALM1 (AID 1111); settings: Cy5-CALM1 binding fluorescence, higher = more signal;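 note: labelled calmodulin applied in Tris saline Tween buffer holding calcium plus EGTA and DTT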
# [15] = biological target: Calmodulin-1 (Homo sapiens) (UniProt P0DP23); assay: calcium-bound CALM1 binders on microarrays, profiling panel, artefact control for SMM control-protein annotation, biochemical, small-molecule microarray, Cy5-labelled CALM1, plus calcium (AID 1112); settings: Cy5-CALM1 binding fluorescence, higher = more signal;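 note: score merges spot fluorescence with signal to noise from triplicate slides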
# [16] = small-molecule microarray binders of probe aWnt5a, primary screen, biochemical, biotinylated probe, 635/667 nm fluorescence (AID 1113); settings: higher = more signal;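 note: score merges 667 nm fluorescence intensity with signal-to-noise per printed feature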
# [17] = small-molecule microarray binders of probe aShh, primary screen, biochemical, biotinylated probe, 635/667 nm fluorescence (AID 1114); settings: higher = more signal;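 note: probe is biotin-labelled aShh protein from a stem cell growth factor screen; measures binding of labelled protein to compounds printed on the slide; score merges feature fluorescence at 667 nm with signal-to-noise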
# [18] = small-molecule microarray binders of probe aNog, primary screen, biochemical, biotinylated probe, 635/667 nm fluorescence (AID 1115); settings: higher = more signal;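 note: probe is biotinylated aNog protein used at 0.15 µg/mL for 1 h at 4 C; z-score combines 667 nm fluorescence of each spot with its signal to noise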
# [19] = biological target: Torsin-1A-interacting protein 1 (Homo sapiens) (UniProt Q5JTV8); assay: LAP1 binders from COS7 cell lysate, primary screen, small-molecule microarray, 635/667 nm fluorescence (AID 1116); settings: COS7-hLAP1 lysate binding, 635 nm fluorescence, higher = more signal
# [20] = biological target: Alpha-bungarotoxin (Bungarus multicinctus) (UniProt P60615); assay: alpha-bungarotoxin binders on microarray, profiling panel, artefact control for SMM control protein annotation, biochemical, small-molecule microarray, Alexa647 label, 635/667 nm fluorescence (AID 1117); settings: alpha-BTX-A647 binding fluorescence, higher = more signal
# Sequence of Alpha-bungarotoxin (Bungarus multicinctus) (P60615 whole entry, looked up): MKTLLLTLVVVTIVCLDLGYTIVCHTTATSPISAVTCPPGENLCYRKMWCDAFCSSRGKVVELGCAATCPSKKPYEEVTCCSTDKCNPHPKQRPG
# Sequence of Follistatin-related protein 3 (Homo sapiens) (O95633 whole entry, looked up): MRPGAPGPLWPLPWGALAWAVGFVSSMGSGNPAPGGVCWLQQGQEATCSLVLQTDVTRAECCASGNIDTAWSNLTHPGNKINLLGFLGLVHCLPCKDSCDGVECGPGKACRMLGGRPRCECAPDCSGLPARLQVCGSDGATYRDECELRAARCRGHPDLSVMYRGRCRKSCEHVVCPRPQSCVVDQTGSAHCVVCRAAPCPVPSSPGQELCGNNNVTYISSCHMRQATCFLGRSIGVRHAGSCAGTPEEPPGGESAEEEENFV
# Sequence of Fibroblast growth factor 10 (Homo sapiens) (O15520 whole entry, looked up): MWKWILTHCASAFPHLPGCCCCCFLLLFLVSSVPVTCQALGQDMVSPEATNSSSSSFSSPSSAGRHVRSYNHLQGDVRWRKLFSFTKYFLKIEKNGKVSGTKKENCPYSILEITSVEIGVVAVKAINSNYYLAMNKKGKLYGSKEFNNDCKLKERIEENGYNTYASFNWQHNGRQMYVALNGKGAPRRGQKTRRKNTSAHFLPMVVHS
# Sequence of Torsin-1A-interacting protein 1 (Homo sapiens) (Q5JTV8 whole entry, looked up): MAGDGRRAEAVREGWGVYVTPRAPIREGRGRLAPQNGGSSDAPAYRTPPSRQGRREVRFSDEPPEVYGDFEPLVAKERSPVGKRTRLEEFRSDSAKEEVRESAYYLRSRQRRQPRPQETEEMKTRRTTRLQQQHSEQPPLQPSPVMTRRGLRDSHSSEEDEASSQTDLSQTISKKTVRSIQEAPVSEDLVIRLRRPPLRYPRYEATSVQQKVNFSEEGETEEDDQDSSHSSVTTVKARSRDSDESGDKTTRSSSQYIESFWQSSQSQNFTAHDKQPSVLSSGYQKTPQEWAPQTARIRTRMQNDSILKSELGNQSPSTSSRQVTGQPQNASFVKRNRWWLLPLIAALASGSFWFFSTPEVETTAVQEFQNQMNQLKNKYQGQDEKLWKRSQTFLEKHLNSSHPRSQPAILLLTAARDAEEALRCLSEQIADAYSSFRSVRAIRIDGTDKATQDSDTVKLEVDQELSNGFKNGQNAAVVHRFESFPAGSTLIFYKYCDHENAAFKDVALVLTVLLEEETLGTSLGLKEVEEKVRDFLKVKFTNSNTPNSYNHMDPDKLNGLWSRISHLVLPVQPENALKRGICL
# Sequence of Epidermal growth factor receptor (Homo sapiens) (P00533 whole entry, looked up): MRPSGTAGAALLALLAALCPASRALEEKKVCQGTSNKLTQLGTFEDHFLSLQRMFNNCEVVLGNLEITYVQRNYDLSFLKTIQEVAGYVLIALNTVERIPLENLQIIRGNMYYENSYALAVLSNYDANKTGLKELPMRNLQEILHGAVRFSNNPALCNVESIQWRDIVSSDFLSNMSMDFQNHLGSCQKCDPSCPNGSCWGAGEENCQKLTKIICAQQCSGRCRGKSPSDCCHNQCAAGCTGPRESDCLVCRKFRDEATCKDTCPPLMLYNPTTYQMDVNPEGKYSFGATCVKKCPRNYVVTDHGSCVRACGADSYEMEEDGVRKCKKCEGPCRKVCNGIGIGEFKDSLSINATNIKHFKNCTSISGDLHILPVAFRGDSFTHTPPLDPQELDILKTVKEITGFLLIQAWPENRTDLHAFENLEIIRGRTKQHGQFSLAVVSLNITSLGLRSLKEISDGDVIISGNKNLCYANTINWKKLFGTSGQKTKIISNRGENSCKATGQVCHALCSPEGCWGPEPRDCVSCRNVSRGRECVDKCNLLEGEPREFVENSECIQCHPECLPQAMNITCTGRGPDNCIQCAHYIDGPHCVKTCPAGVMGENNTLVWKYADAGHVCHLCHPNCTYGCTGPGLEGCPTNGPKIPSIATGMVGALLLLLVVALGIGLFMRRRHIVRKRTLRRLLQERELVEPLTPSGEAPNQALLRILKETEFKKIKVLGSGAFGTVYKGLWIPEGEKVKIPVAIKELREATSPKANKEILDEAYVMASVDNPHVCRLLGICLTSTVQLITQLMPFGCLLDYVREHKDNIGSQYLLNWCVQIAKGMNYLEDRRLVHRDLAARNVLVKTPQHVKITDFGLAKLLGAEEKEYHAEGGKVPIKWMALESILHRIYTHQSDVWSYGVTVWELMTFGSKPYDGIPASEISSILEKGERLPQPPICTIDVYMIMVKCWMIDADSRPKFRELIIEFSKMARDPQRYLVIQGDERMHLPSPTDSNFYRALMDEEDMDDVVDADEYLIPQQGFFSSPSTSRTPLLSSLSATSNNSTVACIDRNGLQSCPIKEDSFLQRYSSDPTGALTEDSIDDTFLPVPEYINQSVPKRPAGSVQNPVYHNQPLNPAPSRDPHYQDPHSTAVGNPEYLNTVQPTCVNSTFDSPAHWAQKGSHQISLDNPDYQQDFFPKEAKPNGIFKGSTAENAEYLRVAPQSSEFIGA
# Sequence of Dickkopf-related protein 1 (Homo sapiens) (O94907 whole entry, looked up): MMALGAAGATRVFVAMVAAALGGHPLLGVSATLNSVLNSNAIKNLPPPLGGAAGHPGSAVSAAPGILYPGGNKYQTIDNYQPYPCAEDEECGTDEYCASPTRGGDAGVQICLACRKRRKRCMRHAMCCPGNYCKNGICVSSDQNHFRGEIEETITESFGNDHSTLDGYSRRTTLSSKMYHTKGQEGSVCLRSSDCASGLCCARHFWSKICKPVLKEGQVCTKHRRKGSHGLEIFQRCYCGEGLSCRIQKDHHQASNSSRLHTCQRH
# Sequence of Left-right determination factor 2 (Homo sapiens) (O00292 whole entry, looked up): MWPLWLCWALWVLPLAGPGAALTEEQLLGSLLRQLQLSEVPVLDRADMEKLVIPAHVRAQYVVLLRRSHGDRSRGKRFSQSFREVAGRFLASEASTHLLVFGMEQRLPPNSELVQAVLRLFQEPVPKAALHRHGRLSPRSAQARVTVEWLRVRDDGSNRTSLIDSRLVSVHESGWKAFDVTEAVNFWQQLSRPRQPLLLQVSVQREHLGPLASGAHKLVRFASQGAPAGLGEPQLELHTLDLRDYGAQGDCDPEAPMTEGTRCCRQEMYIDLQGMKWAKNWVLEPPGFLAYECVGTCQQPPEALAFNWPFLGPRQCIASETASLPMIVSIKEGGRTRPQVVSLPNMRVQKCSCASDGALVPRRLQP
Compound,composite z-score [1],composite z-score [2],composite z-score [3],z-score [4],composite z-score [5],composite z-score [6],composite z-score [7],composite z-score [8],composite z-score [9],composite z-score [10],composite z-score [11],z-score [12],composite z-score [13],composite z-score [14],composite z-score [15],composite z-score [16],composite z-score [17],composite z-score [18],composite z-score [19],composite z-score [20]
COc1cc2c(cc1OC)CN(C(=O)[C@H]1[C@@H]3C(=O)O[C@@H](c4ccccc4)[C@@H](c4ccccc4)N3[C@@H](c3ccccc3OCCO)[C@]13C(=O)Nc1ccc(C#CCCO)cc13)CC2,1.37,-0.112,-0.294,-0.826 (inactive),0.786,1.28,0.47,0.964,0.518,0.931,1.37,-1.79,0.61,0.234,-0.114,0.0136,-0.138,0.194,0.532,0.862
O=C1O[C@H](c2ccccc2)[C@H](c2ccccc2)N2[C@H]1[C@@H](C(=O)N1CCN(c3ncccn3)CC1)[C@]1(C(=O)Nc3ccc(C#CC4=CCCCC4)cc31)[C@H]2c1ccccc1OCCO,1.7,-0.14,0.259,-1.14 (inactive),1.02,1.3,0.645,1.31,0.71,1.08,0.379,-1.67,0.818,0.858,-0.198,0.212,0.299,0.998,0.201,1.59
COc1ccc(NN2C(C(O)c3ccc(N(C)C)cc3)C=CC3C(=O)N(C4CCCCC4)C(=O)C32)cc1 (stereo not given),1.01,1.15,0.649,-0.438 (inactive),0.635,1.3,0.322,0.659,-0.28,0.814,1.42,-0.581,-0.146,1.21,0.651,0.351,-0.0248,0.42,1.22,1.72
O=C(CS)NCCCCCNC(=O)[C@@H]1C[C@@H]2C(=O)NCC(=O)N2[C@@H]1c1ccc(O)cc1,0.793,-0.179,0.347,0.0774 (inactive),0.528,0.692,0.17,0.157,-0.109,0.606,0.722,0.627,0.31,-0.0523,-0.109,-0.165,-0.0709,-0.122,-0.0104,-0.581
CC(=O)Nc1cc(Br)ccc1C(=O)NCc1ccccc1,0.695,-0.0601,0.416,-0.508 (inactive),-0.158,0.0021,-0.274,-0.187,-0.221,0.305,1.09,-0.0162,-0.174,0.851,0.517,-0.0346,-0.16,-0.196,0.341,0.809
COC(=O)[C@@]1(Cc2ccc(F)cc2)[C@H]2c3cc(C(=O)N(C)C)n(Cc4ccc(C)o4)c3C[C@H]2CN1C(=O)c1ccccc1,1.29,2.05,0.495,-1.6 (inactive),0.152,0.102,-1.87,-1.13,-1.39,1.07,-0.0043,-0.8,-1.14,1.81,-0.969,0.749,1.85,3.48,5.2,-1.73
[N-]=[N+]=NCc1ccccc1[C@@H]1OC(c2ccc(OCCCO)cc2)=N[C@]1(CCS(=O)(=O)c1ccccc1)C(N)=O,1.32,0.775,1.01,0.25 (inactive),1.6,1.32,0.588,1.41,1.47,1.3,1.5,1.35,0.767,0.731,0.242,0.164,0.5,0.769,1.81,2.19
C=CCNC(=O)[C@H]1[C@@H]2C(=O)O[C@@H](c3ccccc3)[C@@H](c3ccccc3)N2[C@@H](c2ccc(O)cc2)[C@]12C(=O)Nc1ccc(C#CCCO)cc12,0.526,0.0418,0.198,0.0704 (inactive),-0.818,-0.572,-0.326,-0.561,0.0898,0.629,-0.336,0.142,0.185,-0.314,0.107,-0.124,0.0982,-0.161,-0.428,-0.503
CCCCCCc1nc(-c2ccc(-c3ccc(Cl)c(Cl)c3)o2)cc2c1[Si](C(C)C)(C(C)C)O[C@H]2c1ccccc1,0.0593,-0.294,0.0787,-0.112 (inactive),-0.515,-1.26,-0.287,-0.737,0.0981,0.62,-0.545,-0.674,-0.0324,-0.365,0.077,-0.264,0.0723,-0.141,-0.741,0.622
COC(=O)[C@]1(CCC(=O)OC(C)(C)C)N=C(c2ccc(OCCCO)cc2)O[C@@H]1c1ccccc1,1.37,0.46,0.779,-0.783 (inactive),-0.361,-0.495,-0.754,-0.577,-0.563,-0.0102,0.529,-2.73,-1.45,-0.221,0.271,-0.0405,0.04,1.24,1.79,1.29
COC(=O)[C@@]1(Cc2ccc(OC)cc2)[C@H]2c3cc(C(=O)N4CCCC4)n(CCSCCO)c3C[C@H]2CN1C(=O)c1ccccc1,0.45,0.852,1.21,-0.657 (inactive),0.556,0.541,0.0009,-0.17,-0.984,0.435,1.37,-1.48,-0.641,1.66,0.644,0.151,0.0039,2.04,1.01,1.22
CCCNC(=O)[C@@H]1c2ccccc2C(=O)N(Cc2ccccc2OC)[C@H]1c1ccc(CO)cc1,1.37,0.0051,0.4,0.233 (inactive),0.714,0.68,0.0755,0.995,0.216,-0.258,1.46,-1.12,0.146,1.07,0.485,-0.0512,-0.173,0.57,0.239,1.25
